Reference: PubChem BioAssay AID743449 (Broad Institute, 2014)
Screen size: about 9,900 compounds; about 90 (0.9%) were called active. Another 2% or so got no clear call; they are omitted. The list comes from a sample in which actives are over-represented; it also holds similar structures and randomly drawn compounds. Unmarked numbers belong to inactive results.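 The calls were made as follows: active = mean normalized replicate activity at least 50 and at least half of replicates each reaching 50; inconclusive = only one of the two criteria met; inactive = neither criterion met.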

experiment: YAP1 pathway inhibitors via CTGF transcript, primary screen, DLD1 colon cancer cells, RT-qPCR, single point (AID 743449); details: DLD1 CTGF mRNA qPCR, 24 h; at 12.5 µM; stronger effect = higher value;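 also: 0% = neutral control wells and 100% = dasatinib control wells; higher means stronger suppression of CTGF expression like dasatinib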

Compound | inhibition
COc1ccccc1C(=O)Nc1ccc2c(c1)C(=O)N(C)C[C@H](OC)[C@@H](C)CN(C(C)=O)[C@@H](C)CO2 | 64.2% (active)
C[C@@H]1CN([C@H](C)CO)C(=O)c2ccccc2-c2ccccc2CO[C@@H]1CN(C)Cc1ccc(Oc2ccccc2)cc1 | 83.9% (active)
CCCC(=O)N1CCC2(CC1)CN[C@@H](CO)c1[nH]c3cc(OC)ccc3c12 | -5.58%
CCS(=O)(=O)Nc1ccc2c(c1)C(=O)N(C)[C@@H]1CC[C@H](CC(=O)N3CCN(C)CC3)O[C@H]1CO2 | 0.381%
O=C(Cc1cccnc1)N1[C@H](CNCC2CCC2)[C@H](c2ccccc2)[C@@H]1CO | -21.2%
CS(=O)(=O)N1CC(=O)N2[C@H](C1)[C@@H](c1ccc(C#Cc3ccc(F)cc3)cc1)[C@@H]2CO | 63.2% (active)
Cc1cccc(S(=O)(=O)N[C@@H]2CC[C@@H](CCNC(=O)Nc3cc(F)ccc3F)O[C@H]2CO)c1 | -12.4%
COC(=O)C[C@H]1CC[C@@H](N)[C@@H](CO)O1 | 15.9%
CCCNC(=O)N1[C@H](C#N)[C@H](c2ccc(C#Cc3cccc(F)c3)cc2)[C@H]1CO | 12.2%
NCC[C@@H]1CC[C@@H](NC(=O)NC2CCCCC2)[C@@H](CO)O1 | 5.69%
CCN1[C@@H]2c3ccc(C4=CCCC4)c(=O)n3C[C@@H]2[C@@H](CO)[C@@H]1C(=O)NC1Cc2ccccc2C1 | -18.3%
CCC(=O)N1C[C@H](C)[C@@H](OC)CN(C)C(=O)c2ccc(NC(=O)CC(F)(F)F)cc2OC[C@@H]1C | -9.99%
CCC(=O)N1C[C@@H](C)[C@@H](OC)CN(C)C(=O)c2cc(NC(=O)Nc3ccc(Cl)cc3)ccc2OC[C@H]1C | -27.4%
C[C@@H]1CN([C@H](C)CO)C(=O)c2ccccc2-c2ccccc2CO[C@@H]1CN(C)Cc1ccccc1C(F)(F)F | 69.6% (active)
CO[C@@H](CN(C)S(=O)(=O)c1ccc(F)cc1)[C@H](C)CN(Cc1ccccc1Cl)[C@H](C)CO | -18%
Cc1noc(C)c1NC(=O)N(C)C[C@@H]1Oc2cc(C#CCN(C)C)ccc2S(=O)(=O)N([C@H](C)CO)C[C@H]1C | -1.27%
COc1ccc(-c2ccc([C@H]3[C@H](CO)N4C(=O)CN(Cc5ccccc5)C[C@@H]34)cc2)cc1 | -9.55%
O=C(NC[C@H]1N[C@H](CO)[C@@H]1c1ccc(-c2cncnc2)cc1)C1CCCCC1 | -7.65%
COCCNC(=O)c1cc2c(c(-c3cccc(C4=CCCCC4)c3)n1)[C@@H](CCO)N([S@](=O)C(C)(C)C)C2 | -10.8%
O=C(C[C@@H]1CC[C@@H]2[C@H](COC[C@H](O)CN2C(=O)c2ccc(F)cc2)O1)N1CCCCC1 | 4.67%
C[C@H]1CN([C@@H](C)CO)C(=O)c2cc(C#Cc3ccccc3)cnc2O[C@H]1CN(C)C(=O)c1ccccc1 | 65.3% (active)

Compound | inhibition
CCCNC(=O)N1[C@H](C#N)[C@@H](c2ccc(C#Cc3cccc(F)c3)cc2)[C@@H]1CO | 69.7% (active)
Cc1noc(C)c1S(=O)(=O)N(C)C[C@H]1OCCCC[C@@H](C)Oc2ccc(NC(=O)CCC(F)(F)F)cc2C(=O)N([C@@H](C)CO)C[C@H]1C | -10.5%
COCC#Cc1ccc([C@@H]2[C@@H](CO)N3CCCCN(C(=O)NC4CCCC4)C[C@@H]23)cc1 | -25.3%
O=C(Nc1ccc(C(F)(F)F)cc1)Nc1ccc2c(c1)[C@H]1C[C@H](CC(=O)N3CCc4ccccc4C3)O[C@@H](CO)[C@H]1O2 | 57.2% (active)
C[C@H]1CN([C@@H](C)CO)C(=O)c2c(c3ccccc3n2C)-c2ccccc2CO[C@@H]1CN(C)S(=O)(=O)c1ccc([N+](=O)[O-])cc1 | 23.9%
COc1ccc(S(=O)(=O)Nc2ccc3c(c2)C(=O)N([C@@H](C)CO)C[C@@H](C)[C@@H](CN(C)Cc2ccc(C(F)(F)F)cc2)OCCCC[C@H](C)O3)cc1 | -37.9%
C[C@@H](NC(=O)C[C@@H]1CC[C@H]2[C@@H](COc3ccc(NC(=O)C4CCOCC4)cc3C(=O)N2C)O1)c1ccccc1 | -5.56%
C[C@H]1CC=CC[C@H](c2ccc(F)cc2)NC(=O)[C@@H](Cc2ccccc2)N(C)C(=O)c2ccccc2O1 (mixture of isomers) | -32.9%
C[C@H](CO)N1C[C@H](C)[C@H](CN(C)C(=O)Nc2cccc(C(F)(F)F)c2)OCc2ccccc2-c2ccccc2C1=O | 11.9%
O=C(C[C@@H]1CC[C@@H](NC(=O)C2CCOCC2)[C@@H](CO)O1)NCC1CCCCC1 | -39.2%
COCC(=O)N1CC[C@@H]2[C@H](CO)Nc3ccc(C#Cc4ccc(F)cc4)cc3[C@@H]21 | 51.2% (active)
COc1ccccc1NC(=O)N1CCCCN2[C@H](CO)[C@@H](c3ccc(-c4cccc(C#N)c4)cc3)[C@H]2C1 | -21.9%
Cc1ccc(S(=O)(=O)Nc2ccc3c(c2)C(=O)N([C@@H](C)CO)C[C@@H](C)[C@H](CN(C)S(=O)(=O)c2cccs2)OCCCC[C@H](C)O3)cc1 | -3.15%
CCNC(=O)c1cc2c(c(-c3cccc(-c4ccccc4F)c3)n1)[C@@H](CCO)N(C(=O)CC1CC1)C2 | 59.3% (active)
O=C(CC1CC1)N1CC(=O)N2[C@@H](CO)[C@H](c3ccc(/C=C/c4ccccc4)cc3)[C@@H]2C1 | 52.4% (active)
C[C@H](CO)N1C[C@H](C)[C@H](CN(C)Cc2ccccc2C(F)(F)F)OCc2ccccc2-c2ccccc2C1=O | 26.5%
COc1cccc(NC(=O)N[C@H]2CC[C@@H](CC(=O)N3CCN(C)CC3)O[C@@H]2CO)c1 | -6.95%
COc1cccc(-c2ccc([C@@H]3[C@@H](C#N)N(C(=O)Cc4ccncc4)[C@@H]3CO)cc2)c1 | 50.4% (active)
COc1ccc2c3c(n(C)c2c1)[C@H](CO)N(Cc1ccncc1)CC31CN(C(=O)Nc2cccc(F)c2)C1 | 46.1%
COc1ccc2c3c([nH]c2c1)[C@H](CO)NCC31CN(C(=O)Nc2c(C)noc2C)C1 | -10.8%
COc1ccc2c3c([nH]c2c1)[C@H](CO)N(C(=O)c1ccccn1)CC31CCN(S(C)(=O)=O)CC1 | -21.9%

Compound | inhibition
O=C(C[C@@H]1C=C[C@@H](NC(=O)c2ccncc2)[C@H](CO)O1)NCC1CC1 | 15.8%
COCC(=O)Nc1ccc2c(c1)[C@H]1C[C@@H](CC(=O)N3CCOCC3)O[C@H](CO)[C@H]1O2 | -2.81%
N#Cc1cccc(-c2ccc3c(c2)[C@@H]2[C@@H](CCN2S(=O)(=O)c2ccc(F)cc2)[C@@H](CO)N3)c1 | 22.5%
COCC(=O)N1CC(=O)N2[C@H](CO)[C@H](c3ccc(C#CC4CC4)cc3)[C@H]2C1 | 25.9%
CO[C@H](CN(C)S(=O)(=O)c1ccc(C)cc1)[C@@H](C)CN([C@H](C)CO)S(=O)(=O)c1cccc(Cl)c1 | 32.6%
CO[C@H]1CC[C@H]2CCOc3c(C#N)cccc3C(=O)N(C)C[C@@H](OC)[C@@H](C)C(=O)N(C)C[C@H]1O2 | -18.4%
COc1cccc(C#Cc2ccc3c(c2)O[C@H](CN(C)C(=O)CN2CCOCC2)[C@H](C)CN([C@@H](C)CO)S3(=O)=O)c1 | 22.3%
CCC(=O)N1C[C@@H](C)[C@@H](OC)CN(C)C(=O)c2cc(NC(=O)Nc3ccc(Cl)cc3)ccc2OC[C@@H]1C | 15%
Cc1ccc(S(=O)(=O)N2CC[C@H]3[C@H](CO)Nc4ccc(-c5cccc(C(=O)N(C)C)c5)cc4[C@H]32)cc1 | 56.9% (active)
CO[C@@H](CN(C)S(=O)(=O)c1ccc(C)cc1)[C@@H](C)CN([C@@H](C)CO)S(=O)(=O)c1cccc(Cl)c1 | 38.7%
C[C@@H]1CN([C@H](C)CO)C(=O)CCCn2nncc2CO[C@H]1CN(C)Cc1cccc(C(F)(F)F)c1 | 20.5%
CCCN1C[C@H](C)[C@H](OC)CN(C)C(=O)c2cc(NC(=O)Nc3cccc(F)c3)ccc2OC[C@@H]1C | 6.58%
C[C@H]1CN([C@@H](C)CO)C(=O)c2cccc(NC(=O)c3ccc(-c4nccs4)cc3)c2O[C@H]1CN(C)C(=O)Nc1ccc(C(F)(F)F)cc1 | 11.6%
O=C(C[C@H]1C[C@@H]2c3cc(NC(=O)C4CCOCC4)ccc3O[C@@H]2[C@@H](CO)O1)NCCN1CCCCC1 | 23.7%
CO[C@@H]1CN(C)C(=O)c2ccc(NS(=O)(=O)c3ccc(C)cc3)cc2OC[C@H](C)N(C)C[C@@H]1C | -16.4%
CO[C@H](CN(C)S(=O)(=O)c1ccc(C)cc1)[C@@H](C)CN([C@@H](C)CO)S(=O)(=O)c1cccc(Cl)c1 | 6.82%
O=C(Nc1ccc(C(F)(F)F)cc1)Nc1ccc2c(c1)[C@H]1C[C@H](CC(=O)N3CCc4ccccc4C3)O[C@H](CO)[C@H]1O2 | 41.9%
CS(=O)(=O)N1[C@@H](C#N)[C@H](c2ccc(C#Cc3cccc(F)c3)cc2)[C@@H]1CO | -161%
COc1ccccc1NC(=O)N[C@H]1CC[C@H](CCNS(=O)(=O)c2ccc(Cl)cc2)O[C@@H]1CO | 8.99%
